Experiment [1] has as its target Voltage-gated inwardly rectifying potassium channel KCNH2 (Homo sapiens) (UniProt Q12809). In words: qHTS Assay for Small Molecule Inhibitors of the Human hERG Channel Activity (AID 588834).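 Also: lower thallium flux fluorescence means stronger hERG block; nearly all actives have a fitted effect of over 50% in size.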 Also: potency is read from the fitted curve at half-maximal effect. In a few lines:
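hERG block measured as reduced thallium-dye (FluxOR) fluorescence after stimulation buffer addition, read over 2 min. Cells were hERG-BacMam-transduced U2OS exposed to compound ~10 min […]; concentration-response fitted with Hill equation for AC50.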
In general terms: In qHTS, concentration-response curves come from the screen itself.

A short description of experiment [2]: qHTS of Trypanosoma Brucei Inhibitors: LOPAC Validation (AID 624147). Also: 0% is about no effect. In a few lines:
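Readout: single end-point luminescence (Kinase-Glo Plus, 10 min). Reaction conditions were TbPYK/substrate plus 130 uM ADP, 45 min at RT, pH 7.2 TEA buffer. No-enzyme wells served as controls, and data were normalized before concentration-response fitting.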

Experiment [3] deals with Glucagon-like peptide 1 receptor (Homo sapiens) (UniProt P43220). Briefly: qHTS of GLP-1 Receptor Agonists: LOPAC Validation (AID 624148).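 Also: luminescence from a luciferase reporter switched on by cAMP; 0% is about no effect; higher luminescence signal means agonism.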 The gist of the method:
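Agonism scored as increased luciferase luminescence driven by cAMP in HEK293 clones carrying GLP-1R. Cells settled 12 hours, received compound for 4-6 hr at 37 deg C, 5% CO2, and were read after 12 min detection reagent at RT.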

Experiment [4] is described as follows: qHTS of Nrf2 Activators: LOPAC Validation (AID 624149). Also: 0% is about no effect. In a few lines: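 Luciferase signal from ARE activation, read with Steady-Glo after 30 min at room temperature. Compounds were pin-transferred onto AREc32_Fluc cells (1000/well, OPTI-MEM/5% FBS, seeded overnight) and left 24 hr at 37 deg C.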
A short description of experiment [5]: HTS Assay for Allosteric Antagonists of the Human D2 Dopamine Receptor: Hit Validation in HTRF (AID 624455). Also: potency is read from the fitted curve at half-maximal effect.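 Also: stable D1 dopamine receptor cell line scored for blocking the D1 response.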 In a few lines:
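Inhibition of the D1-mediated response was measured by HTRF. Cells used were a line stably expressing the D1 dopamine receptor.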
Background: In TR-FRET formats the signal depends on donor and acceptor labels being close together.

Experiment [6] has as its target Glutaminase kidney isoform, mitochondrial (Homo sapiens) (UniProt O94925). In words: qHTS for Inhibitors of Glutaminase (GLS): LOPAC Validation (AID 624146). Also: nearly all actives have a fitted effect of over 60% in size. Also: potency is read from the fitted curve at half-maximal effect. In a few lines: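 Coupled fluorescence readout: glutamate oxidase/HRP/Amplex Red detect glutamate formed by hKGA from L-glutamine (1 mM solution added). Buffer 45 mM KH2PO4 pH 8.2, 0.02% Tween-20; reads at t0 and 30 min RT.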

For experiment [7], the target named is Luciferin 4-monooxygenase (Photinus pyralis) (UniProt P08659). In words: Biochemical firefly luciferase enzyme assay for NPC (AID 624030).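 Also: purified P. pyralis luciferase at 10 nM with luciferin and ATP substrate; series mostly up to about 59 µM; 0% = DMSO and -100% = full luciferase inhibition by PTC124 control; nearly all actives have a fitted effect of over 70% in size.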 In a few lines:
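Direct inhibition of firefly luciferase enzyme (10 nM final, 50 mM Tris Acetate) assessed by luminescence within 5 minutes. Percent activity scaled between DMSO and PTC124 positive control, with concentration-effect curves classified by fit quality and response.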

Experiment [8] can be described thus: S16 Schwann cell viability assay (CellTiter-Glo assay) (AID 624031).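 Also: native untransfected S16 rat Schwann cells; cellular ATP luminescence as a viability measure; series mostly up to about 58 µM; plate controls were DMSO-treated cells for no effect and cell-free wells for full effect; nearly all actives have a fitted effect of over 70% in size.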 In a few lines: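 Parental S16 cells, 24 h compound, 37 °C. ATP-luminescence viability; DMSO = 0% activity, empty wells as reference; curves classified by fit quality and efficacy.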
Experiment [9] can be described thus: S16 Schwann cell PMP22 intronic element firefly luciferase assay (AID 624032).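 Also: series mostly up to about 58 µM; plate controls were DMSO for no effect and PTC124 positive control mean for full effect; nearly all actives have a fitted effect of over 30% in size.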 The gist of the method: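 Luciferase reporter of PMP22 intronic-element expression in stably transfected S16 rat Schwann cells, read by ONE-Glo luminescence after 24 h compound exposure at 37 C. Activity scaled between DMSO (0%) and positive-control PTC124; concentration-effect curves quality-classified.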

Experiment [10] in a line: qHTS assay for small molecule activators of the p53 signaling pathway (AID 651743; active = well fitted activation curve with a large enough effect in the signal ratio, not every such curve was filed as active; the % refers to the signal ratio; also: series mostly up to about 92 µM; % of control where 0% means no effect). As to conditions: HCT-116 p53RE-bla, beta-lactamase FRET ratio, 16 h; activation: hits give high values. In a few lines: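 After 16 hours compound treatment at 37 C, HCT-116 cells stably expressing p53RE-driven beta-lactamase were loaded with LiveBLAzer B/G FRET substrate for 2 hours at room temperature. Fluorescence intensity served as the p53 activation read-out.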

Experiment [11] can be described thus: S16 Schwann cell PMP22 intronic element beta-lactamase assay (AID 624044; calls by dose curve;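 also: 0% = DMSO and -100% = potassium clavulanate positive control; nearly all actives have a fitted effect of over 15% in size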). In a few lines:
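Beta-lactamase reporter under a PMP22 intronic regulatory element in stable S16 rat Schwann cells; 24 h compound exposure. 460 nm blue signal normalized between DMSO (0%) and potassium clavulanate, with 535 nm FRET tracking viability; curves classed by r2 and response.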

A number with no mark means an inactive call. Inconclusive results are not listed. Active and inactive are the calls of the source. Unless noted, calls follow the shape of the dose curve; as a rule, active = well fitted curve in the direction sought with a large enough effect; inconclusive = small, poorly fitted or top-dose-only effect, or another doubt; inactive = no such curve, though single readings can be large; an effect the other way counts as inactive or inconclusive.

Glucagon-like peptide 1 receptor (Homo sapiens), sequence (P43220 whole entry, looked up): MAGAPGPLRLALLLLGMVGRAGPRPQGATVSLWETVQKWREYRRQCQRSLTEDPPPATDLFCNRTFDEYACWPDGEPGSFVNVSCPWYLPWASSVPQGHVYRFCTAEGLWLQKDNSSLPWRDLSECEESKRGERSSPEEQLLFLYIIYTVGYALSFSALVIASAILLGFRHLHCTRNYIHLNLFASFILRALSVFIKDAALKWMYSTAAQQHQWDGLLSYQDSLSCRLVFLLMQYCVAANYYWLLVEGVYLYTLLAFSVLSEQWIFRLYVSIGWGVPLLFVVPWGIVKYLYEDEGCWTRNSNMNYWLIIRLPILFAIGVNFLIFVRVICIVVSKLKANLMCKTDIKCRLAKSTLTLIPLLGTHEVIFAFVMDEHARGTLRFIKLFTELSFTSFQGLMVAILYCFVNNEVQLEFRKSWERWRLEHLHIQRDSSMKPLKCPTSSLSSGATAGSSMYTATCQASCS
Luciferin 4-monooxygenase (Photinus pyralis), sequence (P08659 whole entry, looked up): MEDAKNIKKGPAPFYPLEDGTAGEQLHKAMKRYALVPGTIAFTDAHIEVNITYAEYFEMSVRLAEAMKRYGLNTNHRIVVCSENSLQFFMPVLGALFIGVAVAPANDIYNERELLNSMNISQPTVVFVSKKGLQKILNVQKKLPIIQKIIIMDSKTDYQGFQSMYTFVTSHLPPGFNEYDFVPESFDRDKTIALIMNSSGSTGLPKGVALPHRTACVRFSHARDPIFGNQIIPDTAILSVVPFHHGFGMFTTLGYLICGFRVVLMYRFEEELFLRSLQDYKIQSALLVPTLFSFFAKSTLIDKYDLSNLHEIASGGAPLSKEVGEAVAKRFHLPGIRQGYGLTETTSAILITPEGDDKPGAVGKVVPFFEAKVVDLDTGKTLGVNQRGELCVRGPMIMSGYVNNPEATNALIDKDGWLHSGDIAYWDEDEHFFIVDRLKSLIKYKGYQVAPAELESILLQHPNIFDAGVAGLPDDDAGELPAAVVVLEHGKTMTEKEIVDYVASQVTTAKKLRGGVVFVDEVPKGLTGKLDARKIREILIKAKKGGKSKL
Voltage-gated inwardly rectifying potassium channel KCNH2 (Homo sapiens), sequence (Q12809 whole entry, looked up): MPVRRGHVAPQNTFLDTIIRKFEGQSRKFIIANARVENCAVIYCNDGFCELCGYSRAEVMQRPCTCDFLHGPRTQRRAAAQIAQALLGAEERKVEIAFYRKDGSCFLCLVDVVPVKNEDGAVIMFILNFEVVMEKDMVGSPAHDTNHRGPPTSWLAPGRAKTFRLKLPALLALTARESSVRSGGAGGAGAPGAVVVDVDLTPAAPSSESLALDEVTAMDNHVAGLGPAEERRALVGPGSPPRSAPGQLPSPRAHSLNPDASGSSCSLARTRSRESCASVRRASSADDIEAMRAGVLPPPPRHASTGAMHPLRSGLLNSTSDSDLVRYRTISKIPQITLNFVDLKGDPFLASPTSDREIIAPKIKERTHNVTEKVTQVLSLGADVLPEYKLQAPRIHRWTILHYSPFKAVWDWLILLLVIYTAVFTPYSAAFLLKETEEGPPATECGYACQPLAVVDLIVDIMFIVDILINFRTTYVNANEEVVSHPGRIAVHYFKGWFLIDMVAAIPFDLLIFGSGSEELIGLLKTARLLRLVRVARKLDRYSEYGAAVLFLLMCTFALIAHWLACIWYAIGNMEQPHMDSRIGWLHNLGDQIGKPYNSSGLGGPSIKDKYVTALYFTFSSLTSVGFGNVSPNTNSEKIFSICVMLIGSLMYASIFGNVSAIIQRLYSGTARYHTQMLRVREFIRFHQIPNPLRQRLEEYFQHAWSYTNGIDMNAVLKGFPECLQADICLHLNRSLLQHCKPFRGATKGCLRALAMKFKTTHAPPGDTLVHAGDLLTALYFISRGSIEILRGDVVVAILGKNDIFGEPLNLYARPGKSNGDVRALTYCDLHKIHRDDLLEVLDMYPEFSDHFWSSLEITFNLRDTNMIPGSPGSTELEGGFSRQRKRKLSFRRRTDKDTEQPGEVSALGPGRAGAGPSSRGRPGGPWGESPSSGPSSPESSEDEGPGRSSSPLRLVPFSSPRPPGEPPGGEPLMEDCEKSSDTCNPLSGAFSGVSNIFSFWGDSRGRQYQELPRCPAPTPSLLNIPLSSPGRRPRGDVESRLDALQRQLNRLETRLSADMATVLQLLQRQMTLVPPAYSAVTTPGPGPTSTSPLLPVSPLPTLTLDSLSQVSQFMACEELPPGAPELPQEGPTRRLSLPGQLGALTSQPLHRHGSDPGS
Glutaminase kidney isoform, mitochondrial (Homo sapiens), sequence (O94925 whole entry, looked up, canonical isoform): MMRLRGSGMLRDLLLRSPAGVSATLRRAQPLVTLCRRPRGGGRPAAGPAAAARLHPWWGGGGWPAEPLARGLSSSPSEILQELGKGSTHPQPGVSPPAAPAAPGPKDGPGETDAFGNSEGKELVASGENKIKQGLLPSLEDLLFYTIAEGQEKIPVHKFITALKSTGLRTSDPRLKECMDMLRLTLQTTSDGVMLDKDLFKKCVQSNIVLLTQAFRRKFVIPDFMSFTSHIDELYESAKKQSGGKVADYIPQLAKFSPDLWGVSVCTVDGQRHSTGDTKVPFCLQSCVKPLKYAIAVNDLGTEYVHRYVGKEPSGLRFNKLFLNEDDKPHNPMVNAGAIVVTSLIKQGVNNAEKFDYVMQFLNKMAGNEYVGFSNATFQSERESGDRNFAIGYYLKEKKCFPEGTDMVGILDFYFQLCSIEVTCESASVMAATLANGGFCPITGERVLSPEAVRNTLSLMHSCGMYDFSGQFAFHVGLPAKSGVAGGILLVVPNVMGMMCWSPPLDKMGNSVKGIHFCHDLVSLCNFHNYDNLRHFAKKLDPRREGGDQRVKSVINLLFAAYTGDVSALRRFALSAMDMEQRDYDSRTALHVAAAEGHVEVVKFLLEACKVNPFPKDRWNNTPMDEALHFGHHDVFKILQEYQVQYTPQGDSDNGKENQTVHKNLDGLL

For the compound `CO[C@H]1CC=C2CCN3CCC4=C(CC(=O)OC4)[C@]23C1`, the Potency result in experiment [1], in [2], in experiment [4] and in [5] was “inactive” throughout. For the same compound, the call in experiment [3] was inactive.
Regarding `CN(N=O)c1ccc(O)c(O)c1`, the Potency result in experiment [1], in [6] and in experiment [4] was “inactive” throughout. Besides, the compound was called inactive in experiment [3].
In the case of `CCCN(CCC)CCc1c[nH]c2ccc(C(N)=O)cc12`, in experiment [1], the Potency is 6.31 µM (active). In addition, the Potency result in [2] and in experiment [5] was “inactive” each time. Also, in experiment [3], the outcome was inactive.
For `NC(N)=Nc1ccc2[nH]c3c(c2c1)C[C@@]1(O)[C@H]2Cc4ccc(O)c5c4[C@@]1(CCN2CC1CC1)[C@H]3O5`, the Potency entry in experiment [1], in experiment [2] and in [5] was “inactive” in each case.
Take `O=S1(=O)N(CCN2CC=C(c3c[nH]c4cc(F)ccc34)CC2)c2cccc3c2N1CCC3`: the Potency in experiment [1] is 7.08 µM (active). The Potency entry in [2] and in experiment [5] was “inactive” in each case. The result in experiment [3] was inactive.
On to `NC(=O)c1cc(N2CC2)c([N+](=O)[O-])cc1[N+](=O)[O-]`, for which the Potency entry in experiment [1], in [2], in [4] and in [5] was “inactive” each time. For the same compound, the call in [3] was inactive.
On to `Oc1ccc2c3c1O[C@H]1c4[nH]c5ccccc5c4C[C@@]4(O)C(C2)N(CC2CC2)CCC314` (some centres not stated), for which the Potency in experiment [1] was 0.794 µM (active). Also, the Potency entry in experiment [2], in experiment [4] and in experiment [5] was “inactive” throughout. Moreover, the result in experiment [3] was inactive.
In the case of `CC(=O)NBr`, the Potency entry in experiment [1], in experiment [2], in [4] and in experiment [5] was “inactive” throughout. Further, the outcome in [3] was inactive.
For `O[C@H]1[C@H]2[C@H](O)CCCN2C[C@H]1O`, the Potency result in [7], in experiment [8] and in [9] was “inactive” in each case.
As to `c1ccc(C2(N3CCCC3)CCCCC2)cc1`, the Potency result in experiment [7] and in experiment [8] was “inactive” each time.
Regarding `NNC(=O)c1ccc(O)cc1`, the Potency entry in experiment [1], in [2], in [4] and in [5] was “inactive” each time. Also, in experiment [3], the outcome was inactive.
For the compound `O=[N+]([O-])c1ccc2nc(N3CCNCC3)ccc2c1`, the Potency entry in experiment [1], in [2], in experiment [4] and in experiment [5] was “inactive” throughout. Also, the call in experiment [3] was inactive.
For the compound `CC(=O)c1c(O)c(C)c(O)c(Cc2c(O)c3c(c(C(=O)/C=C/c4ccccc4)c2O)OC(C)(C)C=C3)c1O`, the Potency result in experiment [1], in [2], in [4] and in experiment [5] was “inactive” each time. Further, the result in experiment [3] was inactive.
Consider `c1cc2c(c(NC3=NCCN3)c1)CCCC2`, for which the Potency entry in experiment [7], in experiment [8] and in experiment [9] was “inactive” each time.
Consider `CNC(=O)OCC[N+](C)(C)C`, for which the Potency entry in experiment [7], in experiment [8] and in [9] was “inactive” in each case.
Consider `C[N+]1(C)CCOC(O)(c2ccc(-c3ccc(C4(O)C[N+](C)(C)CCO4)cc3)cc2)C1` (configuration not stated), for which the Potency result in experiment [1], in experiment [2] and in [5] was “inactive” throughout. Besides, the compound was classed as inactive in [3].
As to `NC(=O)CI`, the Potency entry in experiment [1], in experiment [6], in experiment [4] and in experiment [5] was “inactive” in each case. Besides, in [3], the compound was called inactive.
As to `COc1ccc2[nH]cc(CCN)c2c1`, the Potency entry in experiment [1], in experiment [2] and in experiment [4] was “inactive” in each case. For the same compound, the outcome in experiment [3] was inactive.
Regarding `C[N+](C)(C)CCOC(=O)CBr`, the Potency result in experiment [1], in experiment [2], in experiment [4] and in [5] was “inactive” throughout. Also, the compound was classed as inactive in [3].
In the case of `C#CCN1CC(=O)N(COC(=O)C2C(C=C(C)C)C2(C)C)C1=O` (configuration not stated), the Potency result in experiment [1] is “inactive”. In addition, in experiment [10], the activation is -4.17%.
Turning to `COC(=O)N1CCN(C(=O)Cc2ccc(Cl)c(Cl)c2)C(CN2CCCC2)C1` (configuration not stated), the Potency in [1] was 11.2 µM (active). Also, the Potency result in [2], in experiment [4] and in [5] was “inactive” throughout. Also, the compound was classed as inactive in experiment [3].
Consider `NC(N)=NOCC[C@H](N)C(=O)O`, for which the Potency entry in [1], in [2] and in [5] was “inactive” throughout. Moreover, the call in experiment [3] was inactive.
As to `C[N+]1(C)CCN(c2ccccc2)CC1`, the Potency entry in experiment [1], in experiment [6], in experiment [2] and in [5] was “inactive” each time. In experiment [3], the compound was classed as inactive.
With `CP(=O)(O)C1=CCNCC1`, the Potency entry in [1], in [2], in experiment [4] and in [5] was “inactive” each time. For the same compound, the call in experiment [3] was inactive.
Regarding `OC1CCCCC1N1CCC(c2ccccc2)CC1` (configuration not stated), the Potency result in experiment [1], in [6], in [2] and in [5] was “inactive” each time. The outcome in [3] was inactive.
Regarding `CN1CC[C@@]2(C)c3cc(O)ccc3N(C)C12` (some centres not stated), the Potency in [1] was 35.5 µM (active). The Potency entry in [2], in [4] and in [5] was “inactive” throughout. In addition, the call in experiment [3] was inactive.
`CCCN(CCC)[C@H]1CCc2c(F)ccc(O)c2C1`: the results for the Potency in experiment [1] and in [5] were 7.08 µM (active) and 7.31 µM (active), respectively. Besides, the Potency entry in [2] and in experiment [4] was “inactive” throughout. Moreover, in experiment [3], the result was inactive.
For `NCC(O)c1cccc(O)c1` (configuration not stated), the Potency result in experiment [7], in experiment [8] and in [9] was “inactive” throughout.
As to `NCCCP(=O)(O)O`, the Potency result in experiment [1], in [2], in experiment [4] and in experiment [5] was “inactive” in each case. Further, in experiment [3], the call was inactive.
On to `COc1ccc2[nH]c3c(c2c1)CCNC3`, for which the Potency entry in [1], in experiment [2] and in [5] was “inactive” in each case. Also, the outcome in [3] was inactive.
Regarding `CC(N)[C@H](O)c1ccc(O)c(O)c1` (some centres not stated), the Potency result in [1], in [2] and in [5] was “inactive” in each case.
For the compound `[Cl][Pt][Cl]`, the Potency entry in [7] is “inactive”.
Turning to `Cc1c2ccncc2c(C)c2c1[nH]c1ccccc12`, the Potency in [1] was 20 µM (active). For the same compound, the Potency entry in experiment [2], in experiment [4] and in [5] was “inactive” each time. For the same compound, the compound was called inactive in experiment [3].
As to `CN(N=O)c1cc(O)ccc1O`, the Potency entry in [1] and in experiment [5] was “inactive” each time. For the same compound, the Potency in experiment [6] was 1.78 µM (active). Further, the compound was called inactive in [3].
With `CCCC(=O)OC(C(Cl)(Cl)Cl)P(=O)(OC)OC` (configuration not stated), the Potency entry in experiment [7], in experiment [8], in [9] and in [11] was “inactive” each time.
Take `C[C@H](N)Cc1cccc(C(F)(F)F)c1`: the Potency result in [6], in experiment [2], in [4] and in [5] was “inactive” each time. Also, in experiment [3], the outcome was inactive.
Regarding `CCNC(C)Cc1cccc(C(F)(F)F)c1` (configuration not stated), the Potency entry in [7], in [8] and in experiment [9] was “inactive” throughout.
With `CCOC(=O)c1ncn2c1[C@@H]1CCCN1C(=O)c1cc(OC)ccc1-2`, the Potency result in experiment [6], in experiment [2], in experiment [4] and in experiment [5] was “inactive” throughout. For the same compound, the result in experiment [3] was inactive.
Turning to `C=CCN1CCC23c4c5ccc(O)c4O[C@H]2C(=O)CC[C@@]3(O)C1C5` (some centres not stated), the Potency entry in [7], in experiment [8], in [2] and in experiment [5] was “inactive” in each case. In addition, the compound was classed as inactive in experiment [3].
